From PubChem
Rows were chosen to be rich in hits. Some 4.1% of all compounds tested hit in one or more screens of this group.
hgDAF12 agonist: activates the H. glycines DAF-12 receptor ligand-binding domain | HEK293 GAL4-hgDAF12 UAS-luciferase reporter, agonist luminescence; normalized to butyrate control | activation, % at 6.8 µM | 1.8% of 370,000 active | AID 687014;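 active means activation above a cutoff set at the mean of all screened compounds plus 3 SD, cut at about 10% in these data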;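 further: 0% = DMSO wells and 100% = sodium butyrate wells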
ssDAF12 agonist: S. stercoralis DAF-12 activation, primary screen; HEK293 ssDAF-12/GRIP1 lit1-tk-luc reporter, luminescence; % of 3 µM dafachronic acid response; activation, % at 6.8 µM; 1% of 370,000 active; AID 652126;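 active means activation above the mean over all tested compounds plus 3 SD, cut at about 0.9% in these data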;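 further: 0% = DMSO-only wells and 100% = 3 µM delta7-dafachronic acid wells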
hcDAF-12 act: activators of H. contortus DAF-12 nuclear receptor; HEK293 hcDAF-12 lit1-tk-luc reporter, luminescence; 0% DMSO, 100% Δ7-dafachronic acid; activation, % at 6.8 µM; AID 652067; 1.4% of 370,000 active;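 active means activation above the mean of all tested compounds plus 3 SD, cut at about 5.5% in these data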;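 further: 100% = response to 3 µM Δ7-dafachronic acid high control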
DAX1 inh-1: DAX1 (NR0B1) inhibition, primary screen; 1.1% of 370,000 active; HEK293T StAR-luciferase reporter, SF-1/DAX-1 repression relief; inhibition, % at 6.8 µM;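 active means inhibition above the mean over all tested compounds plus 3 SD, cut at about 3.6% in these data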;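 further: 0% = DAX-1 cells with DMSO and 100% = cells lacking DAX-1 with DMSO; higher inhibition means more luminescence from relief of DAX-1 repression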
DAX1 inh-2: inhibits human nuclear receptor DAX1; P51843; HEK293 Gal4-DAX1 luciferase reporter, luminescence; inhibition, % at 6.75 µM; AID 504766; 0.99% of 340,000 active;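 active means inhibition above the mean over all tested compounds plus 3 SD, cut at about 4.2% in these data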;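 further: 0% = DAX1-transfected cells with DMSO and 100% = empty-vector control cells with DMSO; inhibition shows as a rise in luminescence from relieved DAX1 repression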
Target sequence (P51843 207-470 limits assumed): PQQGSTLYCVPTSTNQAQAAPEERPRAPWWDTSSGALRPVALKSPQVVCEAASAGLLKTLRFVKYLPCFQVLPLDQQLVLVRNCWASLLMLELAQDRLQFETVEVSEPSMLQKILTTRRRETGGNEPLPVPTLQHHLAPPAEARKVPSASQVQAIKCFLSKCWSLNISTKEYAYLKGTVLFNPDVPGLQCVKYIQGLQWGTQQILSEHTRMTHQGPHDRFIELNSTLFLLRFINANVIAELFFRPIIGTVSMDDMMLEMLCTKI
* marks the source's active call; other numbers are inactive results; · = no result shown.

SMILES	hgDAF12 agonist	ssDAF12 agonist	hcDAF-12 act	DAX1 inh-1	DAX1 inh-2
C#CCNC(=O)C[C@H]1C[C@@]2(C(=O)OC)C(=C[C@H](C(C)(C)C)O[C@@H]2C)N(CCCCCCCC)C1=O	1	-1	-1	-1	·
CC1(C(=O)NCC2CC2)Cc2c(-c3ccccc3)ccnc2O1 (stereo unspecified)	-3	-2	-2	-2	·
COC(=O)C1CN(Cc2ccccc2)CCS(=O)(=O)N1Cc1cn(Cc2ccc(C)cc2)nn1 (stereo unspecified)	0	-2	-3	-1	·
COc1ccc2nc(NC3=NCCC3)sc2c1	6	-1	0	2	3
Cc1ccc(-c2cnn(-c3ccccc3)c2N)cc1	16*	0	5	3	0
Cn1c2ccccc2c(=O)c2c(=O)n(CCCc3ccccc3)cnc21	-1	0	-1	-1	·
CCOc1cc(C(=S)N2CCOCC2)ccc1OC(=O)/C=C/c1ccc(OC)c(OC)c1	11*	-2	-1	0	-1
COc1cccc(C(=O)Nc2cccc3cccnc23)c1OC	·	·	·	·	4.3*
O=C1CCC[C@H]2C[C@H](NCc3ccc(Br)cc3)CC[C@]23CCCN13	0	0	3	·	·
Cc1cc(C(=O)Nc2cccc3cccnc23)ccc1[N+](=O)[O-]	4	0	5.9*	0	0
COc1cc2cnc(CCO[C@H]3CCCCO3)cc2cc1OC	1	-1	-3	0	1
Cc1ccc(C)c(NC(=O)C(=O)NCCCN2CCOCC2)c1	11*	-1	-1	0	1
Cc1ccsc1C(=O)OCC(=O)NC1CCCCC1	11*	0	3	3	2
Cc1cccc(NC(=O)CN(C)S(=O)(=O)c2ccc3c(c2)n(C)c(=O)c(=O)n3C)c1C	-1	-1	6.1*	-1	0
CCCCn1c(N)c(N(CC(C)C)C(=O)c2ccc(S(=O)(=O)N(CC)c3ccccc3)cc2)c(=O)[nH]c1=O	-2	1.4*	1	0	1
O=C(c1ccco1)N1CCN(c2nc3ccsc3c(=O)s2)CC1	4	-2	-2	1	5.1*
CCOc1ccc2nc(SCc3ccc(F)cc3)sc2c1	3	-1	0	0	0
O=C(Nc1ccc(Br)cc1Br)Nc1cccc2[nH]c([C@@H]3O[C@H](CO)[C@@H](O)[C@H](O)[C@H]3O)nc12	5	0.9*	0	1	·
Cc1cc(C(=O)Nc2ccc3[nH]ccc3c2)no1	11*	0	3	1	2
CC(=O)Nc1nc(COc2ccccc2)cs1	13*	-1	2	2	1
COc1ccc(-c2cc3c(=O)n(CC(=O)NCCCN4CCC(N5CCCCC5)CC4)nc(C)n3n2)cc1	1	-1	0	4.5*	1
CN(C)/N=C/c1c(O)ccc2ccccc12	-2	-1	0	0	0
CCc1ccc(OC(=O)Nc2ccccc2)cc1	11*	1	6.2*	2	3
CSc1nc2ccc(S(=O)(=O)N3CCCCC3)cc2s1	1	-1	0	1	0
CN(C)CC(=O)N[C@H]1C[C@@H]2O[C@H](CO)CC[C@@H]2O[C@@H]1CCc1ccc(-c2ccc(F)cc2)cc1	1	-1	-1	0	·
SMILES	hgDAF12 agonist	ssDAF12 agonist	hcDAF-12 act	DAX1 inh-1	DAX1 inh-2
CCCCN(C(=O)c1ccc(S(=O)(=O)N(C)c2ccccc2)cc1)c1c(N)n(CCC)c(=O)[nH]c1=O	1	-1	0	4.4*	1
COc1ccc(CCNC(=O)c2ccc(Br)o2)cc1Br	-2	-1	-1	0	·
COc1ccc2ccccc2c1C=Nn1c(-c2cc(-c3ccccc3)n[nH]2)n[nH]c1=S	0	0	-1	0	·
CCC(=O)Nc1nc2ccc(S(C)(=O)=O)cc2s1	8	-1	-3	-1	1
Cc1ccc(CNC(=O)c2cc(C)nn2-c2ccccc2)cc1	-2	-2	-3	1	2
O=C(CSc1ccc2nnc(CCNC(=O)c3ccccc3)n2n1)NCc1ccco1	-1	0	-1	3.9*	0
Cc1cc(C(=O)N/N=C/c2c[nH]c3ccccc23)cs1	8	1	4	0	1
Cc1cc(C(=O)CSc2nnnn2C)c(C)n1C1CC1	12*	-1	2	1	2
